Compound activity as filed in PubChem BioAssay.
Sampled rows, rich in hits. Any-hit rate of the full collection: about 2.3%.
FBPA coupling cs: qHTS Assay for Inhibitors of Fructose-1,6-bisphosphate Aldolase from Giardia Lamblia: Coupling assay counterscreen | coupling enzyme system counterscreen, AmpLite Red fluorescence | activity change, negative = inhibition, % at 58.2 µM, hits read low | 290,000 tested, 0.67% active | AID 2472, 2010; in the data active = activity change below about -30%
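Counterscreen lacking aldolase: glyceraldehyde-3-phosphate coupling-enzyme reagent preincubated 10 min at RT with compound (at 57.5 uM final), then substrate/coupling system with AmpLite Red added; fluorescence read at 525/598 nm after 20 min RT.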
Tau fibril ThT: qHTS for Inhibitors of Tau Fibril Formation, Thioflavin T Binding. recombinant tau K18 P301L, heparin-induced fibrillization, ThT fluorescence. Potency, µM (top dose mostly 57.4 µM), without a hit: at the top dose activity, negative = inhibition, usual class: inhibitors. 270,000 tested, 2.1% active. AID 1460, 2008. Microtubule-associated protein tau (Homo sapiens), P10636; also: potency is read from the fitted curve at half-maximal effect; nearly all actives have a fitted effect of over 55% in size
Target sequence (P10636 561-689 P618L limits assumed): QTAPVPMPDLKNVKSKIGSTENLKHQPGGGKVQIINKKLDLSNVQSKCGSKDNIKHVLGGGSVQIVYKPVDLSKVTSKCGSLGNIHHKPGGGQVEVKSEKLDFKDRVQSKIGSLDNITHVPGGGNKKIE
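Aggregation was driven by heparin (20 uM final) acting on recombinant tau […] bearing P301L in 100 mM sodium acetate pH 7; fibrils were detected with Thioflavin T.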
Tau FP inhib: qHTS for Inhibitors of Tau Fibril Formation, Fluorescence Polarization | K18 P301L tau heparin fibrillization, Alexa594 FP, 6 h | Potency, µM (doses to about 57.7 µM), inactives show top-dose activity, negative = inhibition, usual class: inhibitors | 280,000 tested, 0.39% active | AID 1468, 2008; also: potency is read from the fitted curve at half-maximal effect; nearly all actives have a fitted effect of over 55% in size
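Heparin (20 uM) drove fibril formation of recombinant tau K18 P301L, 15 uM unlabeled with 0.24 uM Alexa 594 label, for 6 hr at 37 C in 100 mM sodium acetate pH 7. Fluorescence polarization (555/632 nm) read 1 hr after 30 uM ThT.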
Tau fluor counter: Counterscreen qHTS for Inhibitors of Tau Fibril Formation, Fluorescence Polarization; AID 1463, 2008; 280,000 tested, 0.93% active; tau K18 P301L Alexa594 fluorescence, heparin fibrillization; Potency, µM (titrated, usually from 57.7 µM), without a hit: top-dose activity change, negative = decrease; also: potency is read from the fitted curve at half-maximal effect; nearly all actives have a fitted effect of over 55% in size
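Human tau K18 P301L (15 uM unlabeled, 0.24 uM Alexa 594-labeled) in 100 mM sodium acetate pH 7 with 20 uM heparin, 6 hr at 37 C. ThT 30 uM added, 1 hr ambient; Alexa 594 FP and total fluorescence read at 555/632 nm.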
USP1-UAF1 inh: Inhibitors of USP1/UAF1: Primary Screen; Potency, µM (highest dose often 57.1 µM), for inactives: top-dose activity change, negative = inhibition, usual class: inhibitors; 390,000 tested, 0.23% active; recombinant USP1/UAF1, Ub-Rhodamine cleavage fluorescence; Ubiquitin carboxyl-terminal hydrolase 1 (Homo sapiens), O94782; also: potency is read from the fitted curve at half-maximal effect; nearly all actives have a fitted effect of over 60% in size
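1 nM enzyme complex + cpd, 15 min RT; start with Ub-Rho 150nM final; kinetic fluorescence ex 480/em 540, 6 reads q60 s. Buffer 50mM HEPES pH 7.8, 0.5mM EDTA, 0.1 mg/ml BSA, 1mM TCEP, 0.01% Tween-20.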
* hit, by the source's call; ? = inconclusive; / = no result shown; [ ] = dose if it differs, or a comment. Unless noted, calls follow the shape of the dose curve; as a rule, active = well fitted curve in the direction sought with a large enough effect; inconclusive = small, poorly fitted or top-dose-only effect, or another doubt; inactive = no such curve, though single readings can be large; an effect the other way counts as inactive or inconclusive. % is scaled to controls: 0 for no effect and ±100 for the full control effect.

SMILES | FBPA coupling cs | Tau fibril ThT | Tau FP inhib | Tau fluor counter | USP1-UAF1 inh
COc1ccc(C2C(C(=O)OC(C)C)=C(C)N=c3s/c(=C\c4cccs4)c(=O)n32)cc1 (stereo not drawn) | -1 | ? | -10% | -20% | ?
CCOc1ccc(Oc2nc(NCC(C)C)nc(N3CCOCC3)n2)nn1 | / | -4% | -13% | -7% | 6%
N#Cc1c(N)sc2c1CCCCCC2 | -5 | ? | 1% | ? | -1%
Cc1cccc(C(=O)n2nc(-c3ccco3)nc2NCc2ccccc2)c1 | / | -7% | -3% | -12% | -17%
CCOc1ccccc1Nc1sc(C(=O)c2ccc(Cl)cc2)c(N)c1C#N | / | 5% | -4% | 1% | -9%
COc1ccc(C2=CSC(/N=C/c3ccc(F)cc3)=NN2)cc1 | 0 | 14µM* | -4% | ? | -10%
Sc1oc(-c2ccccc2)cc1C=Nc1ccccc1 | -4 | 8.9µM* | 5% | 18µM*[quencher] | -22%
COc1ccc(NC(=O)C(CC(C)C)NS(=O)(=O)c2ccc3c(c2)oc(=O)n3C)cc1Cl (stereo not drawn) | / | 6% | -2% | 4% | 9%
Cc1cccc(CS(=O)(=O)c2ncc(Cl)c(C(=O)Nc3nc4ccc(F)cc4s3)n2)c1 | / | 10µM* | -9% | -23% | -11%
COc1ccc(/C=C2\CN(Cc3ccccc3)C/C(=C\c3ccc(OC)c(O)c3)C2=O)cc1O | -6 | / | / | / | -17%
O=C(O)c1cccnc1C(=O)O | -63* | -15% | ? | -19% | 7%
Cc1cccc(Nc2nnc(SCC(=O)Nc3cccc(S(=O)(=O)N4CCCCC4)c3)s2)c1 | -4 | -11% | -25% | 13µM*[quencher] | -12%
CCOC(=O)OCC1OC(c2ccc(C(C)=O)cc2)C=CC1OC(=O)OCC (stereo not drawn) | 9 | -16%[11.5 µM] | -9%[11.6 µM] | -10%[11.6 µM] | /
CC/C(C)=N\N=C\c1c(O)n(CC)c2cc(C3=NNC(=O)CC3)ccc12 | -9 | 16µM* | -9% | -23% | -3%
COc1ccc(CN2C(=O)/C(=C/c3ccc(-c4ccc(Cl)c(C(=O)O)c4)o3)SC2=S)cc1 | 2 | ? | -4% | -4% | /
CCCc1[nH]nc2c1C(c1ccc(OC)c(CSC3=NCCS3)c1)C(C#N)=C(N)O2 (stereo not drawn) | -41* | -14% | 10% | -24% | -11%
Cc1ccc(C2=N/C(=C\c3cccs3)C(=O)N2Nc2ccccc2)cc1 | 0 | ? | -5% | ? | ?
Nc1c(C(=O)Nc2ccccc2Br)sc2nc(-c3cccs3)ccc12 | / | ? | ? | 3.2µM*[quencher] | -12%
Oc1cccc(CN2CCCCC2)c1 | 2 | -7% | 4% | -6% | -5%
O=C1Nc2ccccc2/C1=N/N=C/c1ccc(-c2ccc([N+](=O)[O-])cc2)o1 | 0 | 2.8µM* | 3% | -28% | -19%
CC(C)S(=O)(=O)c1csc(NC(=O)Nc2ccc(Cl)cc2)c1 | -5 | -4% | ? | 16µM*[quencher] | -22%
Cc1cccc(N=N/C(=C\O)C(=O)c2ccc(Br)cc2)c1 | 1 | 22µM* | 0% | -22% | -23%
COC(=O)c1ccccc1NC(=O)C1(c2cccs2)CCOCC1 | / | -15% | -10% | -17% | ?
COc1cc(/C=C/c2ccc3cccc(OC)c3n2)c(O)c([N+](=O)[O-])c1 | 2 | 1µM* | -12% | ? | -13%
Cc1ccc(-c2nc3ccccc3n2C)o1 | 1 | ? | 3% | -3% | -1%
SMILES | FBPA coupling cs | Tau fibril ThT | Tau FP inhib | Tau fluor counter | USP1-UAF1 inh
N#C/C(=C/c1ccc(-c2cccc([N+](=O)[O-])c2)o1)C(=O)Nc1nc(-c2cccs2)cs1 | / | / | / | / | -16%
CCc1ccc(NC(=O)c2cc(C(C)=O)n3ccccc23)cc1 | / | 2% | -17% | -25% | -25%
COc1cc([N+](=O)[O-])cc(/C=N/NC(=O)C(C)Nc2cccc(C)c2)c1O (stereo not drawn) | 1 | 11µM* | 9% | -23% | -5%
CC1(O)C(=O)C=C2C=C3CCCN3C=C2C1=O (stereo not drawn) | -8 | ? | -16%[11.6 µM] | -26%[11.6 µM] | /
FC(F)(F)c1cccc(NC(=S)NNC(=S)Nc2ccc(Cl)cc2)c1 | -2 | / | ? | 8.9µM*[quencher] | /
CC(=O)N1N=C(c2ccccc2)CC1c1cccs1 (stereo not drawn) | 4 | / | / | / | -22%
CN=C1N[C@H](c2ccccc2)N(c2ccccc2)S1 | 0 | 20µM* | 32µM* | -16% | /
COCCNc1cc(-c2ccccc2C)ncn1 | 2 | / | / | / | /
COC(=O)N/N=C/c1cc(N=Nc2ccccc2)ccc1O | -3 | 1.1µM* | 2% | ? | -20%
COc1ccccc1C1CCN(c2ccc(CO)cc2[N+](=O)[O-])CC1 | -1 | 14µM* | -1% | ? | -18%
O=C1C(Cl)=C(N2CCCCC2)C(=O)N1Cc1ccccc1 | 5 | ? | -1% | -2% | -7%
Cc1cc(O)c(C(C)C)cc1NC(=O)Nc1cc(Cl)ccc1Cl | / | / | / | / | -11%
N#Cc1ccccc1NC(=O)C(=O)NCCc1csc(-c2ccc(C(F)(F)F)cc2)n1 | / | -8% | -14% | -2% | -5%
CSCC[C@H](NC(=O)[C@@H]1CCCN1C(=O)CNC(=O)[C@H](CCCCN)NC(=O)[C@H](Cc1cnc[nH]1)NC(=O)[C@H](CO)NC(=O)[C@H](CC(C)C)NC(=O)[C@H](CCCNC(=N)N)NC(=O)[C@@H]1CCCN1C(=O)[C@H](CCCNC(=N)N)NC(=O)[C@H](CCC(N)=O)NC(=O)[C@H](CCCNC(=N)N)NC(=O)[C@H](CCCNC(=N)N)NC(=O)[C@H](Cc1ccccc1)NC(=O)[C@@H](N)CCCCN)C(=O)N1CCC[C@H]1C(=O)N[C@@H](Cc1ccccc1)C(=O)O | 0 | / | / | / | /
Cc1nc(-c2ccc(Cl)cc2)sc1CCNC(=O)c1ccc(C(F)(F)F)cc1 | / | -17% | ? | -21% | -4%
CC1=C(C#N)C(=O)NC(=O)/C1=C/c1ccc(-c2ccc(S(N)(=O)=O)cc2)o1 | 0 | 16µM* | -18% | ? | ?
O=C(Nc1nc(-c2ccc(Cl)s2)cs1)c1cccs1 | -1 | ? | ? | 28µM*[quencher] | ?
Cc1ccc(C(=O)c2c(N)c(C(=O)Nc3ccccc3Cl)c3ccccn23)cc1 | / | -6% | -11% | -13% | 11%
CN(Cc1ccccc1)C(C(=O)NC1CCCCC1)c1ccc(Cl)cc1 (stereo not drawn) | / | -5% | 0% | -3% | ?
CCN(CC)c1ccc(/C=N/NC(=O)c2ccoc2C)cc1 | -11 | 10µM* | -3% | ? | -22%
O=C(CNc1ccc2c(c1)OCO2)N/N=C\c1cn(Cc2ccccc2)c2ccccc12 | 0 | ? | 2% | 10µM*[quencher] | -21%
C/C=C\C1=C(CO)C(=O)[C@@H]2OC2C1=O (stereo partly drawn) | -21 | 3.5µM* | ? | ? | /
Cc1c(CNCCCc2ccccc2)c(C(=O)O)c(C)n1Cc1ccc(Cl)cc1 | / | -8% | 5% | -4% | -12%
Cc1ccc(/C=C2\NC(=S)NC2=O)cc1[N+](=O)[O-] | 1 | ? | 0% | -10% | -21%
CC(C)C(=O)Nc1ccc(NC(=O)c2cccs2)cn1 | -44* | -10% | -2% | -2% | -12%
CCCCC(CC)CN=C(N)NC(N)=NCCCCCCN=C(N)NC(N)=NCC(CC)CCCC (stereo not drawn) | -1 | -6% | 8% | 1% | 32µM*
